Rows were chosen to be rich in hits. Some 2.3% of all compounds tested hit in one or more screens of this group.
M1 ag – agonists of human M1 muscarinic receptor; P11229; CHO-K1 hM1, Fluo-8 calcium fluorescence, agonist mode; 0% DMSO, 100% acetylcholine EC100; activation, % at 3 µM; hit rate 0.33% among 360,000;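 active = activation above the run's mean compound activation plus 3 SD, cut at about 16% in these data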;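 also: peak over basal fluorescence ratio within a 140 s kinetic read after compound addition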
Target sequence (P11229 whole entry, looked up): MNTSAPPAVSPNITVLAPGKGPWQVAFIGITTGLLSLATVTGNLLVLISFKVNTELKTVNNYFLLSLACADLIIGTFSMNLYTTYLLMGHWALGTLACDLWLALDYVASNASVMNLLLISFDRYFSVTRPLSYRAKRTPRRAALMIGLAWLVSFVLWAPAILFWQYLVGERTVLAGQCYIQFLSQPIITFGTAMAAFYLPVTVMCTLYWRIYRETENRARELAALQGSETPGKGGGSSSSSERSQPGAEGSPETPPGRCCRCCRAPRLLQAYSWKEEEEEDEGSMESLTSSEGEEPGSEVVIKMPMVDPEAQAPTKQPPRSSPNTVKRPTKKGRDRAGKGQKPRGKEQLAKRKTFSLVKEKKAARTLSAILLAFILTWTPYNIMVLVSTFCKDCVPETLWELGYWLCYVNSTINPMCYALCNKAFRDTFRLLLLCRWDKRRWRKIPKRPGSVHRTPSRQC
CHRM1 antagonist – antagonists of human M1 muscarinic receptor; P11229; hit rate 1.3% among 360,000; CHO-K1 hM1, Fluo-8 calcium fluorescence, ACh EC80 antagonist; inhibition, % at 3 µM;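 active = percent inhibition above its own plate's cutoff, namely the mean of that plate's compound wells plus 3 SD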;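 also: peak over basal fluorescence ratio during 140 s after agonist addition; 0% = ACh EC80 plus DMSO and 100% = DMSO alone without agonist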
CHRM1 PAM – potentiates human M1 receptor response to acetylcholine. P11229. CHO-K1 hM1, Fluo-8 calcium fluorescence, ACh EC20; 0% = ACh EC20, 100% = maximal ACh. activation, % at 3 µM. hit rate 0.088% among 360,000. AID 588819; in the data active = activation above about 19%, passing the limit was not always enough
CHO-K1 Ca antag – nonselective inhibitor or artifact in parental CHO-K1 cells. ATP-induced calcium, Fluo-8 fluorescence. inhibition, % at 3 µM. hit rate 0.6% among 360,000. AID 602250;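 active = inhibition above a per-plate cutoff, the plate's mean sample inhibition plus 3 SD, cut at about 24% in these data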;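 also: 0% = DMSO plus EC80 ATP and 100% = DMSO alone without ATP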
CHO-K1 Ca ag – nonselective activator or artifact in parental CHO-K1 cells; Fluo-8 calcium fluorescence; scaled to maximal ATP response, vehicle zero; activation, % at 3 µM; hit rate 0.48% among 360,000; in the data active = activation above about 15%;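 also: untransfected CHO-K1 host cells lacking M1 receptor as counterscreen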
M1 PAM parental – counter-screen for M1 PAMs: effect in parental CHO-K1 cells. hit rate 0.02% among 360,000. AID 602247. activation, % at 3 µM. ATP EC20, Fluo-8 calcium fluorescence; 0% at ATP EC20, 100% at ATP max;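 active = activation above the run cutoff, the mean activation of all test compounds plus 3 SD, cut at about 40% in these data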;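 also: peak over basal fluorescence ratio in a 140 s read after ATP addition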
The depositor's hits bear a star.

`CCN(CC)C(=O)C1CCCN(c2ncnc3c2cnn3-c2cccc(C)c2)C1` (stereo unspecified) gave M1 ag -5, CHRM1 antagonist 2, CHRM1 PAM -2, CHO-K1 Ca antag -9, CHO-K1 Ca ag 1 and M1 PAM parental 16.
COc1cccc(C2C(C(N)=O)=C(C)Nc3nc(-c4ccccc4Cl)nn32)c1 (stereo unspecified) was read as M1 ag 0, CHRM1 antagonist -7, CHRM1 PAM 3, CHO-K1 Ca antag 5, CHO-K1 Ca ag 0 and M1 PAM parental 3.
`Nc1ncnc2c1ncn2[C@@H]1O[C@H](CNC(=O)[C@@H](N)Cc2ccc(C(=O)c3ccccc3)cc2)[C@@H](O)[C@H]1O` gave M1 ag 7, CHRM1 antagonist -28, CHRM1 PAM 5, CHO-K1 Ca antag -11, CHO-K1 Ca ag 0 and M1 PAM parental 5.
For COc1ccc(CN2CCN(C(=O)c3cc(-c4cccnc4)nc4ccc(Cl)cc34)CC2)c(OC)c1OC the results were M1 ag -3, CHRM1 antagonist 58*, CHRM1 PAM -22, CHO-K1 Ca antag 13, CHO-K1 Ca ag 6 and M1 PAM parental -19.
Screening Cn1cccc1/C=C1\Cc2ccccc2C1=O returned M1 ag -7, CHRM1 antagonist -7, CHRM1 PAM 4, CHO-K1 Ca antag -14, CHO-K1 Ca ag 2 and M1 PAM parental 23.
COc1ccc(Nc2c3ccccc3nc3ccccc23)cc1 was read as M1 ag -8, CHRM1 antagonist -9, CHRM1 PAM 2, CHO-K1 Ca antag 9, CHO-K1 Ca ag 16* and M1 PAM parental 13.
`O=C(COC(=O)c1cc(Cl)cc(Cl)c1)NCCN1C(=O)CSC1=O` gave M1 ag -7, CHRM1 antagonist 3, CHRM1 PAM -4, CHO-K1 Ca antag 26*, CHO-K1 Ca ag 0 and M1 PAM parental -14.
For C=CCNC(=S)N1CCN(C2CCCCC2)CC1 the results were M1 ag -7, CHRM1 antagonist 2, CHRM1 PAM 1, CHO-K1 Ca antag -6, CHO-K1 Ca ag 1 and M1 PAM parental 2.
For O=C(COC(=O)c1ccccn1)NCc1cccs1 the results were M1 ag -3, CHRM1 antagonist -12, CHRM1 PAM 13, CHO-K1 Ca antag -7, CHO-K1 Ca ag 2 and M1 PAM parental -11.
O=CNc1cc(-c2ccccc2)cn2c(-c3ccc(F)c(Cl)c3)cnc12 was read as M1 ag -3, CHRM1 antagonist -9, CHRM1 PAM 4, CHO-K1 Ca antag -16, CHO-K1 Ca ag 1 and M1 PAM parental 18.
For C=CCn1c(=O)c2ccccc2n2c(SCC(=O)NC)nnc12 the results were M1 ag 5, CHRM1 antagonist -5, CHRM1 PAM 15, CHO-K1 Ca antag 3, CHO-K1 Ca ag -1 and M1 PAM parental -7.
O=C(NCC(c1ccco1)N1CCCCC1)c1ccc(S(=O)(=O)Nc2ccccc2)cc1 (stereo unspecified) was read as M1 ag -4, CHRM1 antagonist 32*, CHRM1 PAM -25, CHO-K1 Ca antag -10, CHO-K1 Ca ag 5 and M1 PAM parental 4.
Screening Cc1cccc(N2CCN(C(=O)C3CC(=O)N(c4ccc5c(c4)OCCO5)C3)CC2C)c1 (stereo unspecified) returned M1 ag 2, CHRM1 antagonist 30*, CHRM1 PAM -18, CHO-K1 Ca antag -1, CHO-K1 Ca ag 11 and M1 PAM parental -3.
Screening O=C(CN1CCN(C(c2ccccc2)c2ccccc2)CC1)NC(=O)NCc1ccco1 returned M1 ag -4, CHRM1 antagonist 30*, CHRM1 PAM -11, CHO-K1 Ca antag 27*, CHO-K1 Ca ag -1 and M1 PAM parental -9.
Screening N#CC1=C(N)Oc2nc(-c3ccccc3)[nH]c2C1c1cccnc1 (stereo unspecified) returned M1 ag -4, CHRM1 antagonist -4, CHRM1 PAM 0, CHO-K1 Ca antag 32*, CHO-K1 Ca ag 0 and M1 PAM parental -7.
`COc1cccc(C(=O)C2CCCN(Cc3cn(C)nc3-c3ccccc3)C2)c1` (stereo unspecified) gave M1 ag -10, CHRM1 antagonist -8, CHRM1 PAM 2, CHO-K1 Ca antag 3, CHO-K1 Ca ag 0 and M1 PAM parental 6.
Screening Cc1cnn(-c2cc(Oc3ccccc3)ncn2)c1 returned M1 ag -1, CHRM1 antagonist 9, CHRM1 PAM -2, CHO-K1 Ca antag 25*, CHO-K1 Ca ag 0 and M1 PAM parental -8.
CCC1CCCCN1CCCNC(=O)Cn1nc(C)n2nc(-c3ccccc3)cc2c1=O (stereo unspecified) was read as M1 ag -14, CHRM1 antagonist -13, CHRM1 PAM 2, CHO-K1 Ca antag -15, CHO-K1 Ca ag 0 and M1 PAM parental 4.
C[N+]1(C)CCC(=C(c2ccccc2)c2ccccc2)CC1 was read as M1 ag -7, CHRM1 antagonist 98*, CHRM1 PAM -25, CHO-K1 Ca antag -6, CHO-K1 Ca ag 1 and M1 PAM parental 15.
Screening Cc1cccc(C(=O)Nc2ccccc2C(=O)NCc2ccco2)c1 returned M1 ag 2, CHRM1 antagonist 5, CHRM1 PAM 7, CHO-K1 Ca antag 8, CHO-K1 Ca ag 1 and M1 PAM parental -28.
For CCCN1CCN(CCCNC(=O)c2cc3c(=O)oc4ccc(C)cc4c3s2)CC1 the results were M1 ag 21*, CHRM1 antagonist -1, CHRM1 PAM -6, CHO-K1 Ca antag 2, CHO-K1 Ca ag 0 and M1 PAM parental -17.
`CN(C(=O)COc1ccccc1C(=O)NCCOc1ccccc1)c1ccccc1` gave M1 ag -2, CHRM1 antagonist 50*, CHRM1 PAM -22, CHO-K1 Ca antag 25*, CHO-K1 Ca ag 11 and M1 PAM parental 1.
COc1ccc(CCNC(=O)c2ccc3ccccc3n2)cc1OC was read as M1 ag -6, CHRM1 antagonist -5, CHRM1 PAM 1, CHO-K1 Ca antag 3, CHO-K1 Ca ag 2 and M1 PAM parental 8.
`Cc1ccc(S(=O)(=O)N2CCC(C(=O)NCc3ccccc3CN3CCCC3)CC2)cc1` gave M1 ag -8, CHRM1 antagonist 35*, CHRM1 PAM -23, CHO-K1 Ca antag -3, CHO-K1 Ca ag 0 and M1 PAM parental 4.
`NC(=Nc1nc(-c2ccccn2)cc2ccccc12)c1ccccn1` gave M1 ag -1, CHRM1 antagonist 33*, CHRM1 PAM -14, CHO-K1 Ca antag 1, CHO-K1 Ca ag 0 and M1 PAM parental -17.

Screening data deposited in PubChem by The Scripps Research Institute Molecular Screening Center.
